# Measured values: PubChem BioAssay (NCATS)
# Records with an inconclusive call do not appear. Where a call stands in place of a potency, no number is given. Values without a mark were called inactive. The source made the active and inactive calls. The call rests on the fitted dose curve; in most records, active means well fitted curve in the direction sought with a large enough effect; inconclusive means small, poorly fitted or top-dose-only effect, or another doubt; inactive means no such curve, though single readings can be large; an effect the other way counts as inactive or inconclusive.
# What was measured:
# KB-3-1 = test: Cytotoxic Profiling of Annotated Libraries Using Quantitative High-Throughput Screening (AID 1296008); settings: Five cell lines viability, CellTiter-Glo ATP luminescence, 48-72 h; max response: stronger effect = lower value; further: nearly all actives have a fitted effect of over 60% in size
# How it was run: (§1)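 Compounds were pin-transferred onto cells and incubated 48 or 72 hr at 37 degree Celsius, 95% humidity. CellTiter-Glo was added, plates sat 10 min at room temperature, then ATP-coupled luminescence was imaged as the viability read-out.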
# C33A = test: Primary qHTS to identify gynecologic anti-cancer compounds using libraries of approved drugs and bioactive compounds (AID 1345084); settings: Gynecologic cancer cell panel viability, ATPlite luminescence, 48 h; series mostly up to 57.5 µM; further: nearly all actives have a fitted effect of over 55% in size
# How it was run: (§2)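 In this quantitative HTS, cell killing is estimated from loss of ATP-dependent luciferase light. Cells see five compound concentrations over a 48 h exposure.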
# CAOV3 = test: as above; settings: Gynecologic cancer cell panel viability, ATPlite luminescence, 48 h; series mostly up to 57.5 µM
# How it was run: as §2
# CASKI = test: as above; settings: Gynecologic cancer cell panel viability, ATPlite luminescence, 48 h; series mostly up to 57.5 µM
# How it was run: as §2
# Es-2 = test: as above; settings: Gynecologic cancer cell panel viability, ATPlite luminescence, 48 h; series mostly up to 57.5 µM
# How it was run: as §2
# HeLa = test: as above; settings: Gynecologic cancer cell panel viability, ATPlite luminescence, 48 h; series mostly up to 57.5 µM
# How it was run: as §2
# Hek293T = test: as above; settings: Gynecologic cancer cell panel viability, ATPlite luminescence, 48 h, control line for the selectivity index; series mostly up to 57.5 µM
# How it was run: as §2
# JEG-3 = test: as above; settings: Gynecologic cancer cell panel viability, ATPlite luminescence, 48 h; series mostly up to 57.5 µM
# How it was run: as §2
# OV90 = test: as above; settings: Gynecologic cancer cell panel viability, ATPlite luminescence, 48 h; series mostly up to 57.5 µM
# How it was run: as §2
# NIH3T3 = test: Cytotoxic Profiling of Annotated Libraries Using Quantitative High-Throughput Screening (AID 1296008); settings: Five cell lines viability, CellTiter-Glo ATP luminescence, 48-72 h; max response: stronger effect = lower value; further: nearly all actives have a fitted effect of over 60% in size
# How it was run: as §1
# Potency means the concentration at half of the fitted maximal effect.
compound,measurement,setting,value
CNC12CC3C[C@@](C)(C1)C[C@](C)(C3)C2,outcome,KB-3-1,inactive
same,Potency,C33A,inactive
same,Potency,CAOV3,inactive
same,Potency,CASKI,inactive
same,Potency,Es-2,inactive
same,Potency,HeLa,inactive
same,Potency,Hek293T,inactive
same,Potency,JEG-3,inactive
same,Potency,OV90,inactive
Cc1ccc(NC(=O)Nc2cc(C(F)(F)F)ccc2F)cc1Nc1ccc2c(c1)NC(=O)/C2=C\c1ccc[nH]1,Potency,KB-3-1,20.6 µM (active)
same,Potency,NIH3T3,18.4 µM (active)
same,Potency,CASKI,inactive
same,Potency,Es-2,inactive
same,Potency,HeLa,inactive
same,Potency,Hek293T,inactive
same,Potency,JEG-3,inactive
same,Potency,OV90,inactive
NC(=O)c1cccc2cn(-c3ccc(C4CCCNC4)cc3)nc12 (stereo not drawn),max response,KB-3-1,-7.35%
same,max response,NIH3T3,-14%
same,Potency,CAOV3,inactive
same,Potency,CASKI,inactive
same,Potency,HeLa,inactive
same,Potency,Hek293T,inactive
same,Potency,JEG-3,inactive
same,Potency,OV90,inactive
O=c1[nH]ccc2cc(OC3CCNCC3)ccc12,outcome,KB-3-1,inactive
same,Potency,C33A,inactive
same,Potency,CAOV3,inactive
same,Potency,CASKI,inactive
same,Potency,Es-2,inactive
same,Potency,HeLa,inactive
same,Potency,Hek293T,inactive
same,Potency,JEG-3,inactive
same,Potency,OV90,inactive
Nc1nccn2c(C3CCC(C(=O)O)CC3)nc(-c3cc4cccc(Cl)c4[nH]3)c12 (stereo not drawn),Potency,KB-3-1,1.84 µM (active)
same,Potency,NIH3T3,7.31 µM (active)
same,Potency,Es-2,28.2 µM (active)
same,Potency,OV90,10 µM (active)
CCN(CC)CCN(Cc1ccc(-c2ccc(C(F)(F)F)cc2)cc1)C(=O)Cn1c(SCc2ccc(F)cc2)nc(=O)c2c1CCC2,Potency,KB-3-1,20.6 µM (active)
same,Potency,NIH3T3,4.61 µM (active)
same,Potency,CAOV3,12.6 µM (active)
same,Potency,CASKI,25.1 µM (active)
CC1(C)CCC[C@]2(C)[C@H]3CC(=O)O[C@]3(C)CC[C@@H]12,max response,KB-3-1,-11%
same,Potency,C33A,inactive
same,Potency,CAOV3,inactive
same,Potency,CASKI,inactive
same,Potency,Es-2,inactive
same,Potency,HeLa,inactive
same,Potency,Hek293T,inactive
same,Potency,JEG-3,inactive
same,Potency,OV90,inactive
CC(C)C(CO)Nc1nc(Nc2cc(N)cc(Cl)c2)c2ncn(C(C)C)c2n1 (stereo not drawn),Potency,KB-3-1,10.3 µM (active)
same,Potency,NIH3T3,3.66 µM (active)
same,Potency,HeLa,25.1 µM (active)
O=C(Nc1ccc(S(=O)(=O)C(F)(F)F)cc1)C1=CCN(c2ncccc2C(F)(F)F)CC1,Potency,KB-3-1,23.1 µM (active)
same,Potency,NIH3T3,16.4 µM (active)
same,Potency,JEG-3,inactive
C#CC[C@H](c1nc2cc(Cl)ccc2c(=O)n1Nc1ccccc1)N(CCCN)C(=O)c1cccc(Cl)c1F,Potency,KB-3-1,0.92 µM (active)
same,Potency,NIH3T3,10.3 µM (active)
same,Potency,Es-2,7.94 µM (active)
same,Potency,HeLa,3.16 µM (active)
same,Potency,Hek293T,14.1 µM (active)
same,Potency,OV90,inactive
